According to PubChem BioAssay (EPA / NIEHS):
Inconclusive results are not listed. Activity calls are given as the source filed them. How the source made its calls: active means hit-call score of the fitted dose curve at least 0.9, where 1 is the maximum; inconclusive means response in the unintended direction; inactive means score below 0.9.

Key:
[1] = target: Glucocorticoid receptor (Homo sapiens) (UniProt P04150); test: NVS_NR_hGR: NovaScreen (NVS) Nuclear Receptor Binding Assay for human Glucocorticoid Receptor (GR) (AID 2283363)
Sequence of Glucocorticoid receptor (Homo sapiens) (P04150 whole entry, looked up): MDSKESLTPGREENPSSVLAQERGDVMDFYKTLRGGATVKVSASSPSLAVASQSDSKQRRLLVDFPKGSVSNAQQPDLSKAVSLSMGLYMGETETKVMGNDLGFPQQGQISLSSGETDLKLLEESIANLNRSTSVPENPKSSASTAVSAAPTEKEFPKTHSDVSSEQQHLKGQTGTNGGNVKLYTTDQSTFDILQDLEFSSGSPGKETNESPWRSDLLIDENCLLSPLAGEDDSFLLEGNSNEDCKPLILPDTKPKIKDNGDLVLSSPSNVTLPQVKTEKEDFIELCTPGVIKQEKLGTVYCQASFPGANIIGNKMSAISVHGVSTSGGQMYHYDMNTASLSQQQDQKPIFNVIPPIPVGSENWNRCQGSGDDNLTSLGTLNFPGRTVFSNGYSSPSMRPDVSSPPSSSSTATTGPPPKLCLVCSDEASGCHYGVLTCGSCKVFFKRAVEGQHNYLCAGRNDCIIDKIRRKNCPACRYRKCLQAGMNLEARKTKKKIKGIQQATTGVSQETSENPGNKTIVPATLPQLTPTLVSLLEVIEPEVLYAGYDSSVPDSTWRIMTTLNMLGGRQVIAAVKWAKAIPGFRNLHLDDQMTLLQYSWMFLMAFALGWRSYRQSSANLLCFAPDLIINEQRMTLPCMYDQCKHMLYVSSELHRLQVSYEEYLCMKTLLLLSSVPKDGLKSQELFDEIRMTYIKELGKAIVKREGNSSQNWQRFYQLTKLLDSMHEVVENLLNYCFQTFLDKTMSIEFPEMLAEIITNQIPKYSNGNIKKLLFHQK
Procedure, shortened: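 Competitive displacement of a labelled ligand was measured on cell-free receptor preparations after 16 h exposure. Initial testing used 25 uM in duplicate with plate controls; confirmed actives went into concentration series.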

[2] = target: Nuclear receptor subfamily 1 group I member 2 (Homo sapiens) (UniProt O75469); test: NVS_NR_hPXR: NovaScreen (NVS) Nuclear Receptor Binding Assay for human Pregnane X Receptor (PXR) (AID 2283365);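 further: a drop in FRET signal versus DMSO baseline means the compound binds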
Sequence of Nuclear receptor subfamily 1 group I member 2 (Homo sapiens) (O75469 whole entry, looked up): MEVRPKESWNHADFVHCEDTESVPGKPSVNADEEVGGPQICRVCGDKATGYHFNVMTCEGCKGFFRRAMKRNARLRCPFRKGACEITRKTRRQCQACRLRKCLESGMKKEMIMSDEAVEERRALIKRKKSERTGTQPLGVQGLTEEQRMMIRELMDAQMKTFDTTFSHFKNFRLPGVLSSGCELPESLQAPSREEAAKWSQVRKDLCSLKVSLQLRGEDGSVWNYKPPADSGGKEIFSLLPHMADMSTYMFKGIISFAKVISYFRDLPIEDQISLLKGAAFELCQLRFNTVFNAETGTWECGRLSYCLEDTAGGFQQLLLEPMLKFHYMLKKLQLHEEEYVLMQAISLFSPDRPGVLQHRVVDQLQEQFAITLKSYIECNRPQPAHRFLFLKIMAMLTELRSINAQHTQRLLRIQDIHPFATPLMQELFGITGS
Procedure, shortened: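 Human PXR protein, cell-free; compound added, incubated 2 h, TR-FRET read. Signal decrease vs DMSO = binding. Screened 25 uM duplicate, actives re-run as dilution series.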

[3] = target: guinea pig Sigma Receptor, Non-selective Binding, SIGMAR1 (gene 100135589) (UniProt Q60492); test: NVS_OR_gSIGMA_NonSelective: NovaScreen (NVS) Nuclear Receptor Binding Assay for guinea pig Sigma Receptor, Non-selective Binding (AID 2283367)
Sequence of guinea pig Sigma Receptor, Non-selective Binding, SIGMAR1 (gene 100135589) (Q60492 whole entry, looked up): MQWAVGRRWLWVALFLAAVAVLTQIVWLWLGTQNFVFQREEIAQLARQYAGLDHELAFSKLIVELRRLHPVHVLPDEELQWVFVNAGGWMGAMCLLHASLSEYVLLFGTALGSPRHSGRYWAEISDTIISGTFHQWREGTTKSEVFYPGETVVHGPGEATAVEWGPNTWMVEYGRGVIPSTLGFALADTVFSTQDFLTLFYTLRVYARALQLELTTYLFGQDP
Experimental: NVS_OR_gSIGMA_NonSelective is a biochemical, single-readout assay that uses extracted gene-proteins from Guinea pig brain membranes in a tissue-based cell-free assay. Measurements were taken 1 hour after chemical dosing in a 48-well plate.NVS_OR_gSIGMA_NonSelective is one of one assay component(s) measured or calculated from the NVS_OR_gSIGMA_NonSelective assay. It is designed to make measurements of radioligand binding, a form of binding reporter, as detected with scintillation counting signals by Filter-based radiodetection technology.Data from the assay component NVS_OR_gSIGMA_NonSelective was analyzed into 1 assay endpoint. This assay endpoint, NVS_OR_gSIGMA_NonSelective, was analyzed in the positive analysis fitting direction relative to DMSO as the negative control and baseline of activity. Using a type of binding reporter, loss-of-signal activity can be used to understand changes in the binding as they relate to the gene Sigmar1. Furthermore, this assay endpoint can be referred to as a primary readout, because the performed assay has only produced 1 assay endpoint. To generalize the intended target to other relatable targets, this assay endpoint is annotated to the misc protein intended target family, where the subfamily is chaperone.
Binding assays used specific radioligands (tritiated, iodinated) with non-radioactive competitive displacement ligands in agonist or antagonist protocols (as indicated) and various reference compounds and inhibitors to titrate specific binding to receptors and transporters. Most enzyme assays (CYPs, kinases, phosphatases, proteases, HDACs) used recombinant protein and specific substrates (fluorescence mostly, some colorimetric and radioactive) and inhibitors, followed by a biochemical separation of substrate and product. All assays for the biochemical HTS were initially run in duplicate at a single concentration (10 uM for CYP450 assays and 25 uM for all others). […] Each assay was run with positive and negative controls, and concurrent controls on every plate. The follow-up (secondary) screen tested active chemical-pairs in concentration series, as well as a few additional assays not tested in the primary screen, some selected negative inactives, and several cases re-run in the concentration series for confirmatory purposes.

[4] = system: guinea pig Dopamine Transporter (DAT), gene 100714898; test: NVS_TR_gDAT: NovaScreen (NVS) Transporter Assay for guinea pig Dopamine Transporter (DAT) (AID 2283369);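 further: active compounds lower bound radioligand signal relative to DMSO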
Procedure, shortened: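 Scintillation counts of filter-retained radioligand report binding to guinea pig striatal membranes after 2 h. Activity scored as signal loss relative to DMSO, first at 25 uM in duplicate, then in concentration series to 50 uM.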

[5] = target: human Serotonin Transporter (SERT), SLC6A4 (gene 6532) (UniProt P31645); test: NVS_TR_hSERT: NovaScreen (NVS) Transporter Assay for human Serotonin Transporter (SERT) (AID 2283372)
Sequence of human Serotonin Transporter (SERT), SLC6A4 (gene 6532) (P31645 whole entry, looked up): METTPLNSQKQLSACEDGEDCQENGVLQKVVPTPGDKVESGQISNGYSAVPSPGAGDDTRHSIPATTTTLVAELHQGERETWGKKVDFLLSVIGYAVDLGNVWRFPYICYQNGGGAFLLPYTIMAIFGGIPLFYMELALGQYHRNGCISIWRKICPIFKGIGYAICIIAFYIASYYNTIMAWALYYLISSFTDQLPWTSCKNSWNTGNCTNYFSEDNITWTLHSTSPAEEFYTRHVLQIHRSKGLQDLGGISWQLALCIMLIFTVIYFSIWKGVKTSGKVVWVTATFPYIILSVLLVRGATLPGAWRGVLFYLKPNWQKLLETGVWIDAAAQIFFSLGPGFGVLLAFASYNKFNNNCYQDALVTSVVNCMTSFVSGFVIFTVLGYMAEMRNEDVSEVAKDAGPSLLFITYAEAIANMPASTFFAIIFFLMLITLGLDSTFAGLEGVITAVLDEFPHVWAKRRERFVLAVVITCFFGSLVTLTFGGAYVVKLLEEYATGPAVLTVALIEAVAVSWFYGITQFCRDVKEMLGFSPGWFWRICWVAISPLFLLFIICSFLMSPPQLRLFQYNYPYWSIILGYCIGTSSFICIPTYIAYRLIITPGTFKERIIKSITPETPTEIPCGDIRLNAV
Procedure, shortened: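 Radioligand binding to native SERT in human platelet membranes, read by filter-based scintillation counting 1 h after dosing. Primary screen in duplicate at 25 uM; actives followed up in concentration series; loss of signal versus DMSO baseline.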

[6] = system: rat Norepinephrine Transporter (NET), gene 83511; test: NVS_TR_rNET: NovaScreen (NVS) Transporter Assay for rat Norepinephrine Transporter (NET) (AID 2283373)
Procedure, shortened: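 Rat forebrain membranes; radioligand binding measured by filter-based scintillation counting 1 hour after dosing. Loss of specific binding versus DMSO baseline scored; primary screen in duplicate at 25 uM, actives followed up in concentration series.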

[7] = target: human Dopamine Transporter (DAT), SLC6A3 (gene 6531) (UniProt Q01959); test: NVS_TR_hDAT: NovaScreen (NVS) Transporter Assay for human Dopamine Transporter (DAT) (AID 2283374);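 further: activity means loss of bound radioligand signal relative to DMSO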
Sequence of human Dopamine Transporter (DAT), SLC6A3 (gene 6531) (Q01959 whole entry, looked up): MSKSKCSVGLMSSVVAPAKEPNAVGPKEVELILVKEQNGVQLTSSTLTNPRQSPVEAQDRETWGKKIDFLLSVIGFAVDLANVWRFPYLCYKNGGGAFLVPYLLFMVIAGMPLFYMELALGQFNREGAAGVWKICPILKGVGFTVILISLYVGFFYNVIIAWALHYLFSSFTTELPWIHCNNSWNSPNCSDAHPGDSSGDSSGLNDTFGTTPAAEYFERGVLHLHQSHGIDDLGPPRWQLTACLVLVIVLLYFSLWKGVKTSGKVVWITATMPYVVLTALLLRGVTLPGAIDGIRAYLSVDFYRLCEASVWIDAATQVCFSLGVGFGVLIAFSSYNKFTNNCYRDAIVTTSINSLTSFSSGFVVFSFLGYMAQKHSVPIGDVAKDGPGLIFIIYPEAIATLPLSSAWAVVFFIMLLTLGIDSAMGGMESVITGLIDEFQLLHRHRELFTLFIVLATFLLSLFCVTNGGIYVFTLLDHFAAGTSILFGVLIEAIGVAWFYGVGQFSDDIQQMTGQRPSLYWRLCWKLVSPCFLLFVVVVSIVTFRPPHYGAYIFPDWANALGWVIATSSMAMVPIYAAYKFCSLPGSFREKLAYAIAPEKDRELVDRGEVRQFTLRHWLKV
Procedure, shortened: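 Test chemicals were first screened in duplicate at 25 uM, with actives retested as concentration series. Displacement of a specific radioligand from cell-free human dopamine transporter was measured after 1 h by filtration and scintillation counting.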

[8] = target: Peroxisome proliferator-activated receptor gamma (Homo sapiens) (UniProt P37231); test: NVS_NR_hPPARg: NovaScreen (NVS) Nuclear Receptor Binding Assay for human Peroxisome Proliferator-activated Receptor gamma (PPARg) (AID 2283370)
Sequence of Peroxisome proliferator-activated receptor gamma (Homo sapiens) (P37231 whole entry, looked up): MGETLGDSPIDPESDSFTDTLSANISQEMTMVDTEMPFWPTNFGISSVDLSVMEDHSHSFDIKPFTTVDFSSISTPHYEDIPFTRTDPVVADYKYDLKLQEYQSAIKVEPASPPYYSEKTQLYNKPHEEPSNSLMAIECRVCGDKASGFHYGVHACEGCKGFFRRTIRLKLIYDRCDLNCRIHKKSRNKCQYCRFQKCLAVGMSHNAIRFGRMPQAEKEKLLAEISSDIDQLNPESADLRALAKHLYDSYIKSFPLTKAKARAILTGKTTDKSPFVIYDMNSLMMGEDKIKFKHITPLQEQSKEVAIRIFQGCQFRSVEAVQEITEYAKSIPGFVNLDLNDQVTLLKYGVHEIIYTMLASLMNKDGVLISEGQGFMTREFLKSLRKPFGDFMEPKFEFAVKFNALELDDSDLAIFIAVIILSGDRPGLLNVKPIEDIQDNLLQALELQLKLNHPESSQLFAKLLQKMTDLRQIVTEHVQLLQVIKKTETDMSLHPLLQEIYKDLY
Procedure, shortened: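 Chemicals were tested first in duplicate at 25 uM, then in concentration series if active. Binding to cell-free PPARg protein was measured by fluorescence polarization after 2 h, with loss of signal scored against DMSO.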

[9] = target: human Adenosine Transporter (Adot), SLC29A1 (gene 2030) (UniProt Q99808); test: NVS_TR_hAdoT: NovaScreen (NVS) Transporter Assay for human Adenosine Transporter (Adot) (AID 2283368)
Sequence of human Adenosine Transporter (Adot), SLC29A1 (gene 2030) (Q99808 whole entry, looked up): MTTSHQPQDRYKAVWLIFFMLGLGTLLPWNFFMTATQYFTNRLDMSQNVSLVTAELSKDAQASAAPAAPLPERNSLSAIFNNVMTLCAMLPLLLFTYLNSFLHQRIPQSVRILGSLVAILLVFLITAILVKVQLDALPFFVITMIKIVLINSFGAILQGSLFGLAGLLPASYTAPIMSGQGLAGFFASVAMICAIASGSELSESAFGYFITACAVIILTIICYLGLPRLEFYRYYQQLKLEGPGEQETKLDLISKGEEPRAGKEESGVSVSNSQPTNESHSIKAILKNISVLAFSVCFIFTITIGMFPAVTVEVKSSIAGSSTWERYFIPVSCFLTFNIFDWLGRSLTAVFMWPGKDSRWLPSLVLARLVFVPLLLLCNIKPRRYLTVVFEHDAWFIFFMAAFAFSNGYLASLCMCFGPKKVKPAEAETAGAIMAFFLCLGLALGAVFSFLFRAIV
Procedure, shortened: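 U937-derived membranes, cell-free radioligand binding, filter scintillation 1 h after dosing. 25 uM duplicate screen; hits (e.g. 30% inhibition) run in concentration-response up to 50 uM; loss of signal versus DMSO.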

[10] = target: rat Androgen Receptor (AR), Ar (gene 24208) (UniProt P15207); test: NVS_NR_rAR: NovaScreen (NVS) Nuclear Receptor Binding Assay for rat Androgen Receptor (AR) (AID 2283366)
Sequence of rat Androgen Receptor (AR), Ar (gene 24208) (P15207 whole entry, looked up): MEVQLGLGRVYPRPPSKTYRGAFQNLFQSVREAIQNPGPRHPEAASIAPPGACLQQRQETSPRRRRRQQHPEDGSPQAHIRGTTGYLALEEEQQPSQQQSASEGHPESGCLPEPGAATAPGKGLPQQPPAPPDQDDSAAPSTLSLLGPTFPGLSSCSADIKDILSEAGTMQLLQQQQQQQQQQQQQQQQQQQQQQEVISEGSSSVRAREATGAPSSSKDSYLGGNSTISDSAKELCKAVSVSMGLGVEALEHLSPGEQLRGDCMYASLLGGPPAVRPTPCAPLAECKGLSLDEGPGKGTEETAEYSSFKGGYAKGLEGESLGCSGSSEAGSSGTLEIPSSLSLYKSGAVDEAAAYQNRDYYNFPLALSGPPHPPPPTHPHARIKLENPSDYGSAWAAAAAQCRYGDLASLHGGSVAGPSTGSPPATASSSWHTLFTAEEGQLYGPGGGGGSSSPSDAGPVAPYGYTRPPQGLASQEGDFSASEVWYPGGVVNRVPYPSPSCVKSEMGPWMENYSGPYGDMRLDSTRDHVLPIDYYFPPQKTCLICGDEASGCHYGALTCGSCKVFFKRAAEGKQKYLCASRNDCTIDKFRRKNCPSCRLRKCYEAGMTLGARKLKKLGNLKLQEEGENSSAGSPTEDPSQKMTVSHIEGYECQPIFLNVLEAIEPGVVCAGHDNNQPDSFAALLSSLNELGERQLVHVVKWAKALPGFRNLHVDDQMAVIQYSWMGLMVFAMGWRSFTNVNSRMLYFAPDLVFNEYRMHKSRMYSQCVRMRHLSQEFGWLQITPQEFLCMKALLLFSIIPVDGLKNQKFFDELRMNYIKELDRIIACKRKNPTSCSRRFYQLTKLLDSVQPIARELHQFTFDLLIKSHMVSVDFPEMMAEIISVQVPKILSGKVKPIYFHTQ
Procedure, shortened: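 Cell-free radioligand binding on extracts of prostate from testosterone-pretreated rats, read by filter-based scintillation counting 18 h after dosing. Loss of bound signal fitted positively versus DMSO; primary screen in duplicate at 25 uM, actives followed up in concentration series.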

Q: How did the AC50 [1] turn out when `CN(C)[C@@H]1C(=O)C(C(N)=O)=C(O)[C@@]2(O)C(=O)C3=C(O)c4c(O)cccc4[C@@](C)(O)[C@H]3C[C@@H]12` was run?
A: Its AC50 is 15.9 µM (active).

Q: With `CCCCCCCCCCCCCN1CC(C)OC(C)C1` (configuration not stated) as the compound, how does the outcome [2] read?
A: Its outcome is “inactive”.

Q: And the AC50 [3]?
A: The AC50 was 0.0622 µM (active).

Q: With `O=C(N[C@H](c1ccccc1)[C@@H]1CN2CCC1CC2)c1c(Cl)ccc(C(F)(F)F)c1Cl` as the compound, how does the AC50 [3] read?
A: Its AC50 is 22.3 µM (active).

Q: And the AC50 [4]?
A: The AC50 was 29.9 µM (active).

Q: And the AC50 [5]?
A: The AC50 was 1.52 µM (active).

Q: And the AC50 [6]?
A: Its AC50 is 26.4 µM (active).

Q: And the AC50 [7]?
A: The AC50 was 23.1 µM (active).

Q: `O=C(Oc1ccc(Br)cc1)N1CCN2CCC1CC2` was tested. Which AC50 [4] did it give?
A: Its AC50 is 7.13 µM (active).

Q: And the outcome [8]?
A: Its outcome is “inactive”.

Q: What about the AC50 [5] of the same compound?
A: Its AC50 is 1.91 µM (active).

Q: What about the AC50 [7] of the same compound?
A: Its AC50 is 8.54 µM (active).

Q: Which outcome [3] does the source give for `CC(C)(C)C(O)(CCc1ccc(Cl)cc1)Cn1cncn1` (configuration not stated) here?
A: Its outcome is “inactive”.

Q: What about the AC50 [4] of the same compound?
A: The AC50 was 8.79 µM (active).

Q: And the AC50 [7]?
A: Its AC50 is 4.04 µM (active).

Q: Which results are given for `CCCCOC(=O)c1ccccc1C(=O)OCc1ccccc1`?
A: outcome [3]: inactive; outcome [8]: inactive

Q: What does the source list for `CCCCCCCCn1sccc1=O`?
A: AC50 [1]: 7.16 µM (active); AC50 [9]: 16.6 µM (active); AC50 [8]: 0.693 µM (active); outcome [7]: inactive

Q: Which outcome [1] does the source give for `Cn1cc(-c2ccccc2)c(=O)c(-c2cccc(C(F)(F)F)c2)c1` here?
A: The outcome was “inactive”.

Q: What about the outcome [8] of the same compound?
A: The outcome was “inactive”.

Q: And the outcome [5]?
A: The outcome was “inactive”.

Q: And the AC50 [7]?
A: The AC50 was 16.5 µM (active).

Q: Which outcome [10] does the source give for `Cc1cc(N=Nc2ccccc2C)ccc1N` here?
A: Its outcome is “inactive”.

Q: What about the outcome [8] of the same compound?
A: The outcome was “inactive”.

Q: What about the AC50 [7] of the same compound?
A: The AC50 was 17.4 µM (active).

Q: `[Cl-].[Cl-].[Hg+2]` was tested. Which AC50 [1] did it give?
A: Its AC50 is 8.46 µM (active).

Q: And the AC50 [9]?
A: Its AC50 is 5.1 µM (active).

Q: What about the AC50 [4] of the same compound?
A: Its AC50 is 44.2 µM (active).

Q: And the AC50 [7]?
A: The AC50 was 25 µM (active).

Q: With `CCNS(=O)(=O)C(F)(F)C(F)(F)C(F)(F)C(F)(F)C(F)(F)C(F)(F)C(F)(F)C(F)(F)F` as the compound, how does the outcome [2] read?
A: The outcome was “inactive”.

Q: And the outcome [9]?
A: Its outcome is “inactive”.

Q: What about the outcome [8] of the same compound?
A: The outcome was “inactive”.

Q: Which results are given for `O=[N+]([O-])C(Br)(CO)CO`?
A: AC50 [9]: 25 µM (active); outcome [8]: inactive
